Shown are actives, neighbours in structure and some others; about 0.5% of the full set was active somewhere.
ERK EGF inh: qHTS Assay for Inhibitors of the ERK Signaling Pathway using a Homogeneous Screening Assay; Stimulation with EGF; HEK293-V1b, EGF-stimulated phospho-ERK AlphaScreen; Potency, µM (doses to about 11.5 µM), without a hit: at the highest dose activity change, negative = inhibition, most hits filed as inhibitors; 0.41% of 130,000 active;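 further: potency means the concentration at half of the fitted maximal effect; plate controls were stimulated vehicle wells for no effect and unstimulated vehicle basal for full effect; nearly all actives have a fitted effect of over 55% in size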
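HEK293 cells stably expressing V1b receptor, serum-reduced (1% FBS) overnight, pretreated 30 min with compound, then stimulated 5 min with 25 nM EGF; phospho-ERK detected by AlphaScreen SureFire. AC50 from Hill fits, normalized to DMSO and EGF.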
CBFb-RUNX1 inh: qHTS Assay for Compounds Blocking the Interaction Between CBF-beta and RUNX1 for the Treatment of Acute Myeloid Leukemia; 230,000 tested, under 10 active; AlphaScreen CBFb-His/RUNX1-biotin binding, biochemical; Potency, µM (titrated, usually from 59.8 µM), inactives show top-dose activity, negative = inhibition, hits mostly inhibitors; Runt-related transcription factor 1 (Homo sapiens) + Core-binding factor subunit beta …; further: % of control where 0% means no effect
Target sequence (Q01196 whole entry, looked up): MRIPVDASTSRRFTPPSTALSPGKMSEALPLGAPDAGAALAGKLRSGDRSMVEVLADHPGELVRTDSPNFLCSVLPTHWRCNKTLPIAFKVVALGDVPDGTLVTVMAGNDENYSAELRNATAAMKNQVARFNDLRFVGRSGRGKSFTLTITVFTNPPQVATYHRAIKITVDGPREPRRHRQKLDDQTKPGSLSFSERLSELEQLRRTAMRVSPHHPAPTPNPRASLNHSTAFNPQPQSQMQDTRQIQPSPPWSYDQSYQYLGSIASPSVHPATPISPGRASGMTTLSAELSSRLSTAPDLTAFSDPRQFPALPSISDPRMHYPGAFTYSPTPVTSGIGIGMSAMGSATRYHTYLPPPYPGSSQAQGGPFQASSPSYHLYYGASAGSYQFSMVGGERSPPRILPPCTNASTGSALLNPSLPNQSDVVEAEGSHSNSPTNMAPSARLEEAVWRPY
Target sequence (Q13951 whole entry, looked up): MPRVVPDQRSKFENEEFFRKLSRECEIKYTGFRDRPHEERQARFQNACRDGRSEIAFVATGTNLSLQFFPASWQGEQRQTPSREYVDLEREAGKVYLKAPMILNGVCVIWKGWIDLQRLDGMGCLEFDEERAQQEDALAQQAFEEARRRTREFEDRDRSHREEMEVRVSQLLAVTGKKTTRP
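Bead-based AlphaScreen assay; binding partners His-tagged CBF-beta and biotinylated RUNX1 at 30 nM each. Compound exposure 15 min after a 20-min protein preincubation; bead step 90 min; all steps at room temperature.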
RGS12 GoLoco inh: qHTS Assay for Inhibitors of RGS12 GoLoco Motif Activity (Red Fluorophore) | Guanine nucleotide-binding protein G(i) subunit alpha-1 (Homo sapiens), P63096 | Potency, µM (series often up to 61.6 µM), for inactives: top-dose activity, negative = inhibition, usual class: inhibitors | AID 880, 2007 | 0.44% of 230,000 active | Gai1:RGS12 GoLoco peptide FP, rhodamine, 10 min; active means well fitted inhibition curve with a large enough effect, not every such curve was filed as active; inactive means no such curve, though single readings can be large or run the other way; further: potency means the concentration at half of the fitted maximal effect; on the % scale 0 is the no-effect control and ±100 the full control effect; nearly all actives have a fitted effect of over 30% in size
Active calls of the source: *; ? = inconclusive; . = not tested or not shown; ! = repeats disagree; [ ] = dose if it differs, or a comment. Unless noted, the call rests on the fitted dose curve; in most records, active means well fitted curve in the direction sought with a large enough effect; inconclusive means small, poorly fitted or top-dose-only effect, or another doubt; inactive means no such curve, though single readings can be large; an effect the other way counts as inactive or inconclusive.

SMILES	ERK EGF inh	CBFb-RUNX1 inh	RGS12 GoLoco inh
C[C@]12CC[C@@H]3c4cc(O)c(O)cc4CC[C@H]3[C@@H]1CC[C@@H]2O	?	-5.0%	7.94µM*
CNc1ccc2oc(C[C@@H]3OC4(CC[C@@H]3C)O[C@H]([C@@H](C)C(=O)c3ccc[nH]3)[C@H](C)C[C@H]4C)nc2c1C(=O)O (some centres undefined)	.	?	2.5%
CN1CCN(c2ccc([N+](=O)[O-])c3no[n+]([O-])c23)CC1	10µM*	-5.3%	2.5%
O=c1[nH]c(O)c(/C=C2/C=CC(c3cc(Cl)ccc3Cl)=N2)c(=O)[nH]1	28.2µM*	6.2%	-1.4%
COC(=O)[C@@H]1c2cc3c(c(O)c2[C@@H](O)C[C@]1(C)O)C(=O)c1c(O)cc2c(c1C3=O)O[C@H]1O[C@@]2(C)[C@@H](O)[C@H](N(C)C)[C@H]1O	.	.	32.8%[14.2 µM]
CNC(=O)OCc1n(C)cc[n+]1C	-10.2%	-1.5%	1.78µM*
CCOS(C)(=O)=O	.	7.8%[21.7 µM]	22.4µM*
COc1ccc(CCNCc2sccc2C)cc1OC	7.4%	-8.9%	25.1µM*
O=C(N1CCOCC1)C1(c2ccccc2)CCNCC1	.	.	-1.9%[14.2 µM]
Cc1ccc([N+](=O)[O-])cc1	.	9.0%[21.7 µM]	0.3%
Nc1ccc(S(=O)(=O)c2ccc(NCN3C(=O)NC(=O)C(=O)C3=O)cc2)cc1	.	.	7.6%[14.2 µM]
COC(=O)[C@]1(C)CC[C@@]2(C)CC[C@@]3(C)C4=CC=C5C(=CC(=O)C(O)=C5C)[C@@]4(C)CC[C@@]3(C)C2C1 (some centres undefined)	14.1µM*	9.0%	-3.4%
CCCSC(=O)Cl	.	28.8%[21.7 µM]	4.8%
Cc1cccc([N+](=O)[O-])c1	.	5.1%[21.7 µM]	25.1µM*
O=C(c1ccccc1)[C@H]1[C@H](c2ccccc2[N+](=O)[O-])N1C1CCCCC1 (some centres undefined)	.	.	6.6%[14.2 µM]
CN1CC(CO)=C[C@H]2c3cccc4[nH]cc(c34)C[C@H]21	14.8%	.	12.6µM*
CNC(=O)OCCc1nccn1C	3.4%	9.1%	0.1%
CN1CCN(c2ccc(S(C)(=O)=O)cc2[N+](=O)[O-])CC1	-3.3%	6.6%	2.4%
CN1CCN(c2ccccc2N)CC1	.	5.3%	25.1µM*
COc1ccc2c(c1OC)CN1CCc3cc4c(cc3[C@H]1C2)OCO4	4.7%[25.7 µM]	-7.7%[21.7 µM]	6.2%[21.6 µM]
CN1CC=C2C(C#N)=C(N)C(C#N)(C#N)C(c3ccncc3)C2C1 (centres undefined)	.	-4.5%	25.1µM*
Clc1nc(Cl)nc(Cl)n1	.	-9.9%[21.7 µM]	-8.9%
c1cc(CCN2CCCCC2)ccn1	.	.	-0.9%[14.2 µM]
ClC1=C(Cl)C2(Cl)C3C(Cl)C=CC3C1(Cl)C2(Cl)Cl (centres undefined)	?	3.6%[21.7 µM]	20µM*!
Nc1cccc2ccccc12	.	-9.2%[21.7 µM]	6.3%
SMILES	ERK EGF inh	CBFb-RUNX1 inh	RGS12 GoLoco inh
[O-][Cl+2]([O-])O	.	3.3%[21.7 µM]	11.2µM*
O=C(O)C1C(C(=O)O)C2(Cl)C(Cl)=C(Cl)C1(Cl)C2(Cl)Cl (centres undefined)	.	6.0%[21.7 µM]	-18.7%
CCCCCCCCCC[n+]1cccc([C@@H]2CCCN2C)c1	.	0.5%	.
O=C(O)CCCC[C@@H]1SC[C@H]2NC(=O)N[C@@H]12	4.5%	12.6µM*	4.8%
[Cl][Pd][Cl].[S-]C1=C2N=CN[C-]2[NH+]=C[N-]1.[S-]c1ncnc2[nH]cnc12	.	.	-5.2%[14.2 µM]
CN1CCN(c2ccc(F)cc2N)CC1	-0.9%	5.2%	15.0%
COc1ccc2c(c[n+](C)c3c4cc5c(cc4ccc23)OCO5)c1OC	12.6µM*	-14.7%	20.8%
COc1ccc(-c2oc3cc(OC)ccc3c(=O)c2O)cc1	0.8%	?	-0.2%
COc1ccc(CCNCc2ccc(C)s2)cc1OC	4.9%	-15.9%	-3.2%
CC(=O)OC1=CC2=CC[C@H]3[C@H]4CCC(=O)[C@@]4(C)CC(=O)[C@]3(S)[C@]2(C)CC1	.	.	-1.6%[14.2 µM]
O=c1[nH]c2ccccc2n1C1CCN(CCCC(c2ccc(F)cc2)c2ccc(F)cc2)CC1	25.1µM*!	?	9.3%
CN(C)C1C(=O)C(C(N)=O)=C(O)[C@@]2(O)C(=O)C3=C(O)c4c(O)cccc4[C@@](C)(O)C3CC12 (some centres undefined)	3.5%	-3.8%	35.5µM*
NS(=O)(=O)C[C-]1C=C[CH]([Sb-]([Cl])([Cl])([Cl])([Cl])[Cl])C=C1.c1ccncc1 (centres undefined)	.	.	1.0%[14.2 µM]
ClCCCCl	.	2.6%[21.7 µM]	7.1%
CCN(CC)S(=O)(=O)c1ccc(N=Cc2c(O)n(-c3ccccc3)c(=O)[nH]c2=O)cc1	.	-1.5%	-2.7%
CC(C)CN(CC(C)C)c1ccc(C=C2C(=O)NC(=S)NC2=O)cc1[N+](=O)[O-]	.	-14.0%	138.8%
CCN(CC)C(=O)N[C@H]1C[C@@H]2c3cccc4[nH]cc(c34)C[C@H]2N(C)C1	0.0%[57.5 µM]	9.0%	-3.6%
C[C@]12CC[C@@H]3c4ccc(O)c(O)c4CC[C@H]3[C@@H]1CC[C@@H]2O	?	-24.1%	-14.9%
NC(Cc1ccc(N(CCCl)CCCl)cc1)C(=O)O (centres undefined)	-4.7%	-2.0%	6.2%
CCC1(CCSC(=N)N)C(=O)NC(=O)NC1=O	.	.	7.7%[14.2 µM]
CNc1ccc2oc(C[C@H]3O[C@@]4(CC[C@H]3C)O[C@H]([C@H](C)C(=O)c3ccc[nH]3)[C@H](C)C[C@H]4C)nc2c1C(=O)O	14.1µM*!	?	-6.8%
CCOc1ccc(-c2nc3ccc(-c4nc5ccc(N6CCN(C)CC6)cc5[nH]4)cc3[nH]2)cc1	.	?	33.6%
N[C@@H](Cc1cc(Br)c(O)c(Br)c1)C(=O)O	-14.5%	1.9%	11.2µM*!
CCCCNC(=O)Oc1c(Br)cc2sc(=O)oc2c1Br	5.6%[57.5 µM]	?	-8.5%
Cc1ccc2c(c1)=NC(=O)/C(=C/c1c(O)[nH]c(=O)[nH]c1=O)C=2	-7.6%[57.5 µM]	1.9%	19.8%
SMILES	ERK EGF inh	CBFb-RUNX1 inh	RGS12 GoLoco inh
CC(=O)O/C(=C1/C[C@H]2[C@@H]3CC=C4C[C@@H](OC(C)=O)CC[C@]4(C)[C@@H]3CC[C@]2(C)C1=O)C(F)(F)F	.	.	1.1%[14.2 µM]
N=C(N)SCc1ccc(Cl)c2ccccc12 (tested in a mixture with another compound)	.	.	5.7%[14.2 µM]
O=C1c2cccc3cccc(c23)C(=O)N1/N=C/c1c(O)n(-c2ccccc2)c(=O)[nH]c1=O	-3.7%	-2.5%	15.8µM*
CCOc1ccc(N=C2SCCCN2C)cc1	6.6%	8.3%	17.8µM*
O=C1CC(N2CCC(n3c(=O)[nH]c4ccccc43)CC2)C(=O)N1c1ccc(F)cc1 (centres undefined)	.	-5.1%	-11.9%
CCN(CC)c1ccc(C=C2C(=O)NC(=S)NC2=O)cc1	28.2µM*	13.0%	285.0%
Cl/C=C\Cl	.	-1.0%[21.7 µM]	-5.9%
CC(C)C(=O)CP(=O)(O)O	.	.	-3.2%[14.2 µM]
CN(C)[C@@H]1C(=O)C(C(N)=O)=C(O)[C@]2(O)C(=O)C3=C(O)c4c(O)ccc(Cl)c4[C@](C)(O)[C@H]3C[C@@H]12	12.2%[25.7 µM]	?	0.5%[21.6 µM]

Screening results deposited in PubChem BioAssay by National Center for Advancing Translational Sciences (NCATS).
